Bioassay records from PubChem BioAssay.
ASM inhibitor – human S-ASM enzyme inhibition | P17405 | placental ASM, HMU-PC fluorogenic substrate, 60 min | Potency, µM (series often up to 57.5 µM), inactives show at the highest dose activity change, negative = inhibition, usual class: inhibitors | hit rate 0.006% among 340,000 | AID 504937; further: potency means the concentration at half of the fitted maximal effect
Target sequence (P17405 47-631 limits assumed): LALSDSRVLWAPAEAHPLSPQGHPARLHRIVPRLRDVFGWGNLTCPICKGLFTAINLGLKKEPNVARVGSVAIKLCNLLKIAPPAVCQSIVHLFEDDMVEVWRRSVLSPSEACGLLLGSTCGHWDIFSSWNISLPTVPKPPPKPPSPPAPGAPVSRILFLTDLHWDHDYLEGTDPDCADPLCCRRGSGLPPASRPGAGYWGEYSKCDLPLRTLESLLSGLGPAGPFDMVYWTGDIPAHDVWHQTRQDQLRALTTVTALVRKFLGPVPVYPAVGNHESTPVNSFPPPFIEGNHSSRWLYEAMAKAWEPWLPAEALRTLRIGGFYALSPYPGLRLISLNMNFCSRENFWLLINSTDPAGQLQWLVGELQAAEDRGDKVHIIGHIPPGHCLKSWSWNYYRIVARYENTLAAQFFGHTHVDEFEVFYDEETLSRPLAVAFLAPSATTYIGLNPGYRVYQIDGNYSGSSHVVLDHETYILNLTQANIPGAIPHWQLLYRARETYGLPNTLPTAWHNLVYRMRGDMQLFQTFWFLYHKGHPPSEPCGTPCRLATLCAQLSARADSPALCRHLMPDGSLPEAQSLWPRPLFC
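Fluorogenic HMU-PC substrate (9 uM final) is turned over by placental ASM in 60 min at 37 C after a 10 min compound preincubation. Reaction ended by alkaline stop (pH 10), with fluorescence read at 386/447 nm.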
HepG2 viability – counter-screen for TGF-b inhibitors: cytotoxicity in HepG2 cells | HepG2 CAGA-GFP viability, ATP luminescence, 18 h | Potency, µM (top dose mostly 46.1 µM), without a hit: top-dose activity change, negative = cytotoxicity, most hits filed as cytotoxic | hit rate 0.76% among 410,000 | AID 588856; further: potency means the concentration at half of the fitted maximal effect
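CellTiter-Glo luminescence gave cytotoxicity after 18 hours at 37 degrees C. The cells were HepG2 CAGA-GFP in 1% FBS DMEM, stimulated with 500 pg/mL TGF-beta after compound addition. %Activity was normalised to no-cell wells (complete cell-killing) and DMSO (no toxicity), and curves were fitted and classified.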
TGFb SMAD3 inh – inhibitors of TGF-b signaling. HepG2 CAGA-GFP TGF-b/SMAD3 reporter, GFP fluorescence, 18 h; TGF-beta stimulated, 500 pg/mL final. Potency, µM (titrated, usually from 46.1 µM), inactives show at the highest dose activity, negative = inhibition, usual class: inhibitors. hit rate 1.2% among 410,000. AID 588855; further: potency means the concentration at half of the fitted maximal effect; on the % scale 0 is the no-effect control and ±100 the full control effect; nearly all actives have a fitted effect of over 65% in size
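Cell-based qHTS in HEPG2 carrying a CAGA-GFP Smad reporter; compounds added before 500 pg/mL final TGF-beta, 18 h incubation at 37 degrees C, GFP fluorescence quantified per cell by imaging cytometry.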
TDP1 cell CPT – growth inhibition of DT40 Tdp1-/-;hTDP1 cells with camptothecin (screen for TDP1 inhibitors); chicken DT40 Tdp1-/-;hTDP1 cells + 20 nM CPT, ATP luminescence, 48 h; Potency, µM (titrated, usually from 46.2 µM), without a hit: at the top dose activity change, negative = growth inhibition, hits mostly inhibitors; hit rate 12% among 420,000; further: potency means the concentration at half of the fitted maximal effect; on the % scale 0 is the no-effect control and ±100 the full control effect; nearly all actives have a fitted effect of over 55% in size
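Chicken DT40 Tdp1-/- cells complemented with human TDP1, 400 cells/well, exposed to compounds plus 20 nM camptothecin for at least 48 h at 37 C; viability read as ATP content by CellTiter-Glo luminescence.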
IL1B secr inh – blocks inflammasome-driven IL-1 beta release | THP-1 LPS/ATP IL-1B secretion, AlphaLISA, 16 h; active compounds read low | activity change, % at 57.5 µM | hit rate 4.7% among 360,000; in the data active means activity change below about -50%; inconclusive means mostly about -30% to -49%; further: on the % scale 0 is the no-effect control and ±100 the full control effect
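Secreted IL-1B measured by AlphaLISA bead assay after 16 h compound exposure of THP-1 cells; compounds (final up to 57.5 uM) added 1 h before LPS (250 ng/mL) and ATP (1.25 mM) stimulation; lower signal means less secretion.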
DT40 TDP1 no CPT – qHTS for Inhibitors of human tyrosyl-DNA phosphodiesterase 1 (TDP1): qHTS in cells in absence of CPT. Potency, µM (titrated, usually from 46.2 µM), for inactives: at the highest dose activity change, negative = growth inhibition, most hits filed as inhibitors. DT40 Tdp1-/- hTDP1 cells, no CPT, ATP luminescence, 48 h. hit rate 15% among 420,000; further: potency means the concentration at half of the fitted maximal effect; on the % scale 0 is the no-effect control and ±100 the full control effect; nearly all actives have a fitted effect of over 55% in size
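Seeded 400 DT40-hTDP1 cells/well (vehicle DMSO, no 20 nM CPT); pinned compounds; ≥48 hr at 37 °C; CellTiter-Glo luminescence as viability measure.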
The depositor's hits bear a star; i = inactive; u = inconclusive; x = no result shown; ! = a repeat was not active; [ ] = another dose, or the depositor's remark. Shown are actives, neighbours in structure and some others; about 19% of the full set was active somewhere. Unless noted, the call rests on the fitted dose curve; in most records, active means well fitted curve in the direction sought with a large enough effect; inconclusive means small, poorly fitted or top-dose-only effect, or another doubt; inactive means no such curve, though single readings can be large; an effect the other way counts as inactive or inconclusive.

SMILES	ASM inhibitor	HepG2 viability	TGFb SMAD3 inh	TDP1 cell CPT	IL1B secr inh	DT40 TDP1 no CPT
Cc1ccc(S(=O)(=O)N(C)C)cc1NC(=O)COC(=O)CSc1ccccc1	1%	4%	-3%	8%	2	-4%
COC(=O)COc1cccc2c(=O)n(CC(=O)NCCc3ccccc3)ccc12	-1%	-37%	u	-3%	-7	-1%
OCCN(CCO)c1ncnc2c1cnn2-c1ccc(F)cc1	x	-10%	9%	0%	x	-3%
c1ccc(-c2ccc(CN3CCSCC3)cc2)cc1	-1%	-2%	3%	u	-26	-24%
CN(Cc1nc2ccccc2n1C)S(=O)(=O)c1ccc(Cl)cc1	-1%	-82%	1%	u	-18	26µM*
COc1ccc(NC(=O)c2ccc(COCC(F)(F)F)cc2)cc1OC	2%	-18%	-1%	2%	0	u
CN1CCN(C2=Cc3ccccc3Sc3cc(F)c(F)cc32)CC1	0%	-102%	-1%	u	-62*	u
O=C(Nc1ccc(Cl)cc1)Nc1nc(-c2ccccc2O)cs1	-4%	-35%	u	5.2µM*	-69*	4.6µM*
CCCS(=O)(=O)c1c(S(=O)(=O)CCC)c2cc(C(C)(C)C)ccn2c1C(=O)c1ccc(OC)c(OC)c1	x	-14%	0%	u	x	u
C=CCn1c(O)c(N=NC(=S)Nc2ccccc2F)c2cc(S(=O)(=O)N3CCOCC3)ccc21	-5%	-31%	u	0.73µM*	2	0.73µM*
CC(C)C(NS(=O)(=O)c1cccs1)C(=O)NCCCN1CCCCCC1 (configuration not stated)	3%	8%	-4%	2%	0	-6%
Cc1cnc(NC(=O)CC(C)c2ccccc2)s1 (configuration not stated)	-3%	-8%	1%	6.5µM*	36	5.2µM*
O=C(Nc1ccn(CCCNCC(c2ccccc2)c2ccccc2)c(=O)n1)OCc1ccccc1	x	-116%	16µM*	u	u	23µM*
CN(C)c1ccc(/C=C/c2ccc3cc(F)ccc3n2)cc1	x	-21%	0%	u	x	10µM*
Cc1ccc(S(=O)(=O)c2cn(CC(=O)Nc3ccc4c(c3)OCO4)c3ccc(F)cc3c2=O)cc1	x	-4%	u	-26%	x	-30%
COc1ccc(-n2c(CNC(=O)c3cccc4ccccc34)nnc2SC)cc1	x	x	x	9%	x	-21%
COc1ccc(C(C)(C)C)cc1NC(=O)C1=CC=CN2CCS(=O)(=O)N=C12	-1%	2%	2%	-8%	0	-7%
CCOC(=O)c1c(C)oc2c(Cl)cc(NS(=O)(=O)c3ccc(Cl)c(C)c3)cc12	x	-95%	u	u	x	26µM*
CC(C)(C)C(=O)Nc1sc(-c2ccccc2)cc1C(=O)O	11%	1%	-5%	u	-78*	u
CCc1ccc2nc(NC(=O)C3CCN(c4ncnc5sc(C)c(C)c45)CC3)sc2c1	-17%	-20%	u	u	31	u
Cc1ccc(Cl)cc1NC(=O)Nc1cccc(OCc2cc(=O)n3ccccc3n2)c1	x	-9%	u	10%	x	-7%
COCC1=C(C(=O)OC(C)OC(=O)OC(C)C)N2C(=O)[C@@H](NC(=O)/C(=N\OC)c3csc(N)n3)[C@H]2SC1 (some centres not stated)	0%	-16%	3%	3.3µM*!	14	1.3µM*!
Cc1ccc(C(=O)C=CNNC(=O)c2ccccc2)cc1	-1%	-50%	u	u	6	u
COc1ccc(-c2ccc(C(=O)NCC3Cc4cccc(-c5nc(C)cnc5C)c4O3)o2)cc1 (configuration not stated)	x	x	x	-2%[9.04 µM]	x	u
Cc1ccccc1Nc1sc(C(=O)c2ccc(F)cc2)c(N)c1C(=O)NCCc1ccccc1	x	13µM*	u	u	x	18µM*
